# D2 antag: D2 dopamine receptor (human) antagonism; P14416; HEK293 TREx D2 cells, calcium flux, dopamine EC80; inhibition, % at 10 µM; 340,000 tested, 2% active; AID 485344; in the data active = inhibition above about 30%; inactive = below that, where a call was filed; also: 0% is about no effect
# Target sequence (P14416 whole entry, looked up): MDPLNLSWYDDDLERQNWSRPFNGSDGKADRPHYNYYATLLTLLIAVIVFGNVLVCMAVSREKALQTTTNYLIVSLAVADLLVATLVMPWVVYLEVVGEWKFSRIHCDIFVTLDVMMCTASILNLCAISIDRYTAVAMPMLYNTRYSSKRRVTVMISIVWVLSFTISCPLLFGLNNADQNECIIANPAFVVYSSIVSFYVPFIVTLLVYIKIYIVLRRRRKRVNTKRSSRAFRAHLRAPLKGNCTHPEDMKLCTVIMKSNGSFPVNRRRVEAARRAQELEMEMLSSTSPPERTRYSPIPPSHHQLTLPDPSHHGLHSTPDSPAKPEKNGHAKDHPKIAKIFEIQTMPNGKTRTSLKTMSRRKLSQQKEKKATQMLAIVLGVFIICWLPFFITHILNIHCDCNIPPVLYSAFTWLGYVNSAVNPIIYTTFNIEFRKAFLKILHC
#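 Tetracycline-induced HEK293 T-REx cells expressing D2 force-coupled to calcium signalling were dye-loaded, exposed to compound for 180 s, then challenged with an EC80 of dopamine; calcium flux was followed kinetically for a further 180 s.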
# D2 ag-1: agonists of human D2 dopamine receptor; P14416; HEK293 T-REx D2 cells, calcium flux agonist mode; activation, % at 2 µM; 340,000 tested, 0.53% active; AID 485358;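 active = activation over 3 SD above normal in the single-dose calcium agonist read, cut at about 30% in these data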; also: 0% is about no effect
#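 HEK293 Trex D2 cells, tetracycline-induced, o/n 30 C 5% CO2; no-wash Ca dye, RT 30–90 min; 10-cycle baseline, 23 nl cpd added, kinetic Ca read 180 s; agonist hits = positive Ca response.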
# D2 PAM-1: positive allosteric modulators of human D2 dopamine receptor | P14416 | HEK293 T-REx D2, calcium flux, EC20 dopamine potentiation | 340,000 tested, 0.34% active | potentiation, % at 10 µM;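 active = potentiation over 3 SD above the plate norm, cut at about 30% in these data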; also: 0% is about no effect
#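 Cells plated with tetracycline inducer and held overnight at 30 C; calcium dye loaded 30–90 min at room temperature; baseline taken, compound added and read 180 s; EC20 dopamine then added and read 180 s.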
# LDHA inh: inhibitors of human lactate dehydrogenase A. P00338. purified LDHA, NADH/diaphorase-resazurin fluorescence; hits give low values. activity change, % (values are at about 110 or 230 µM). 480,000 tested, 0.15% active. AID 1347041; in the data active = activity change below about -30%;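 also: plate controls were DMSO wells for no effect and wells without enzyme for full effect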
#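 Remaining NADH was detected by diaphorase (0.133 mg/mL) converting 37 µM resazurin to fluorescent resorufin, read at 0 and 20 minutes. The preceding 5-minute room-temperature reaction used 2 nM LDHA, 0.2 mM sodium pyruvate and 0.06 mM NADH at pH 7.4.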
# D2 PAM-2: human D2 receptor positive allosteric modulation. DiscoveRx D2 beta-arrestin cells, luminescence, 90 min; 100% = 57 uM dopamine signal. 360,000 tested, 0.23% active. potentiation, % (test concentration not listed). P14416; in the data active = potentiation above about 50%
#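 PathHunter D2 cells, attached overnight at 37 deg C, received compound in DMSO plus dopamine at EC20 (50 nM final) for 90 min at 37 deg C. Beta-arrestin recruitment was read as luminescence after 1 h with detection reagent at ambient temperature.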
# D2 ag-2: activates the human D2 dopamine receptor; P14416; DiscoveRx PathHunter D2 beta-arrestin, luminescence, 90 min; 100% = 57 uM dopamine signal; activation, % (no concentration beside the values); 360,000 tested, 0.084% active; in the data active = activation above about 40%
#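 Agonist mode: compounds alone added to overnight-plated D2 PathHunter cells for 90 min at 37 C, with 57 uM final dopamine (EC100) defining full response. Beta-arrestin recruitment detected by chemiluminescent reagent, read after 1 h at ambient temperature.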
# * marks the source's active call; other numbers are inactive results; ? = inconclusive; · = no result shown. Hits are enriched below; roughly 2.1% of the tested compounds scored in any of these assays.
SMILES,D2 antag,D2 ag-1,D2 PAM-1,LDHA inh,D2 PAM-2,D2 ag-2
CCOC(=O)c1ccc(NC(=O)CC2C(=O)OCCN2CC)cc1 (stereo not given),48*,-1,-4,-3,-2,-5
Cc1ccc(CN2C(=O)CCC2C(=O)NCCN2CCN(c3cccc(Cl)c3)CC2)cc1 (stereo not given),44*,13,-19,-2,-5,0
COc1ccc(Cl)cc1NC(=O)Cn1ncc2ccc(OC)c(OC)c2c1=O,·,·,·,0,·,·
COCCNCCCCOc1ccccc1-c1ccccc1,92*,1,-34,-8,-36,-5
COC(=O)CC(NS(=O)(=O)c1cccs1)c1cccc2ccccc12 (stereo not given),46*,0,2,-3,-3,-2
CCCCc1c(O)c2ccccc2n(CCCC)c1=O,3,-1,-6,-3,-2,-2
CC(C)CNc1oc(-c2ccco2)nc1C#N,6,-1,36*,-9,-26,-3
COc1cc(C2C3CCCCC3(O)CCN2Cc2ccccc2Cl)ccc1O (stereo not given),·,·,·,9,·,·
COc1cc(NCCCC(C)N)c2ncccc2c1 (stereo not given),2,-3,9,24,4,6
COc1cc(/C=C(/C(=O)O)c2ccc(-c3ccccc3)cc2)cc(OC)c1OC,-17,-1,30*,-9,5,8
CC1CCN(CCn2c(=S)[nH]c3ccccc3c2=O)CC1,31*,0,-12,-2,-25,5
CC(C)C(=O)Nc1ccc(F)c(F)c1,·,·,·,2,·,·
COc1ccc(-c2nc3cnccc3o2)cc1NC(=O)c1cccnc1,·,·,·,2,·,·
CCC(C)[C@H](NC(=O)N1CCn2c1nc1ccccc12)C(=O)NCc1ccccc1 (stereo not given in full),-1,0,32*,2,-5,-4
Cc1c(Cl)cccc1NC(=O)CC1NCCNC1=O (stereo not given),34*,0,8,0,-12,-2
CC(C(=O)NCC1CCCCC1)N1CCc2ccccc2C1 (stereo not given),54*,2,-19,-12,-31,-1
Cc1cc(C)n2nc(C(=O)Nc3cc(F)ccc3C)nc2n1,·,·,·,3,·,·
Cc1cccc(Cn2c(CNS(=O)(=O)c3ccc(Cl)s3)nc3cccnc32)c1,·,-1,-2,0,·,·
O=C(Oc1cccc2ccccc12)c1ccncc1,34*,0,-3,-9,2,-1
Cc1cc(CNC(=S)Nc2ccc(S(=O)(=O)Nc3ncccn3)cc2)nn1C,-14,1,17,-12,-3,0
Cc1ccc(S(=O)(=O)N/N=C\c2cccnc2)cc1,35*,0,-1,3,-14,4
CN(C)c1ccc(/C=C2\SC(=S)N(Nc3ncc(C(F)(F)F)cc3Cl)C2=O)cc1,-19,45*,-3,-7,-23,-6
O=c1c2c(nc3nc(NCc4c(Cl)cccc4Cl)[nH]n13)CCC2,·,·,·,-10,·,·
COC(CNC(=S)Nc1ccc([N+](=O)[O-])cc1)OC,35*,-2,9,2,-19,-1
CCOc1cc2c(cc1/C=C1/NC(=O)N(CC(=O)OC)C1=O)OCO2,-5,0,-6,0,-5,-6
SMILES,D2 antag,D2 ag-1,D2 PAM-1,LDHA inh,D2 PAM-2,D2 ag-2
COc1ccc(Cl)cc1NS(=O)(=O)c1cccc(C(=O)N2CCc3sccc3C2)c1,·,·,·,-4,·,·
Cc1ccc2c(=O)c(C(=O)c3ccc(F)cc3)cn(CC(=O)NCc3ccccc3)c2n1,·,2,2,-2,·,·
Cc1cc(OCC(=O)NC2CCN(Cc3ccccc3)CC2)c2c(C)cc(=O)oc2c1,54*,0,-22,-1,-39,-2
O=C(CC(c1ccccc1)c1ccccc1)Oc1cc(Cl)ccc1Cl,·,·,·,0,·,·
CCSc1oc(-c2ccco2)nc1S(=O)(=O)c1ccc(F)cc1,-7,0,16,-11,-7,-3
Clc1ccc(-c2cc3ccccn3c2)cc1,·,·,·,8,·,·
CC(C)(C)c1ccc(NC(=O)CSc2nc3ccccc3o2)cc1,·,·,·,14,·,·
C/C(=C\C(=O)c1cccnc1)Nc1ccc(O)cc1,-9,1,5,45,?,5
